HP1b chromo inh: HTS for Inhibitors of HP1-beta Chromodomain Interactions with Methylated Histone Tails; Chromobox protein homolog 1 (Homo sapiens), P83916; AlphaScreen HP1-beta / biotin-H3K9me3 peptide binding; Potency, µM (doses to about 114 µM), usual class: inhibitors; actives 0.56% (n = 390,000); AID 540317, 2011; note: nearly all actives have a fitted effect of over 70% in size
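HP1-beta protein (50 nM final) preincubated 30 min at room temperature with biotinylated H3(1-18)K9me3 peptide (50 nM) in PBS pH 7.4, 0.01% Tween-20, then compound added for 30 min. AlphaScreen streptavidin donor/nickel chelate acceptor beads (10 ug/mL final), 30 min dark, luminescence read.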
L3MBTL1 block: qHTS Assay for the Inhibitors of L3MBTL1; Lethal(3)malignant brain tumor-like protein 1 (Homo sapiens), Q9Y468; AlphaScreen L3MBTL1–H3K9me1 peptide binding; Potency, µM (series often up to 57.1 µM), hits mostly inhibitors; actives 0.66% (n = 230,000); note: nearly all actives have a fitted effect of over 60% in size
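AlphaScreen proximity signal between nickel-chelate acceptor and streptavidin donor beads (final 10 ug/mL) reports binding of 50 nM L3MBTL1 to 75 nM biotin-H3 K9me1 peptide; complex incubated with compounds 30 min at room temperature; cefsulodin titration as control.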
JMJD2A Tudor: qHTS Assay for Inhibitors of JMJD2A-Tudor Domain; Lysine-specific demethylase 4A (Homo sapiens), O75164; actives 4.4% (n = 390,000); AlphaScreen JMJD2A-Tudor / H3K4me3 peptide binding; Potency, µM (series often up to 114 µM), usual class: inhibitors; note: nearly all actives have a fitted effect of over 50% in size
G9a inh: qHTS Assay for Inhibitors of Histone Lysine Methyltransferase G9a. Histone-lysine N-methyltransferase EHMT2 (Homo sapiens), Q96KQ7. G9a H3K9 monomethylation, AlphaScreen, 2 h. Potency, µM (top dose mostly 102 µM), actives largely listed as inhibitors. actives 8.8% (n = 350,000); note: nearly all actives have a fitted effect of over 75% in size
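Quantitative HTS format: methyltransferase activity on a biotin-tagged H3K9 peptide is measured by AlphaScreen, using a rabbit anti-monomethyl-H3K9 antibody with streptavidin donor and anti-IgG acceptor beads. Final levels are 20 nM enzyme, 500 nM peptide, 20 uM SAM; 2 h RT.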
BAZ2B inh: qHTS Assay for Inhibitors of BAZ2B; actives 4.4% (n = 360,000); AlphaScreen BAZ2B-H3K14Ac peptide displacement; AID 504333, 2011; Potency, µM (highest dose often 114 µM), actives largely listed as inhibitors; Bromodomain adjacent to zinc finger domain protein 2B (Homo sapiens), Q9UIF8; note: nearly all actives have a fitted effect of over 60% in size
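Protein-peptide AlphaScreen: BAZ2B 50 nM, b-H3K14Ac 50 nM, 1x PBS pH 7.4 + 0.01% Tween-20. Preincubation 30 min RT; cpd 30 min RT (top 110 uM); beads 20 min RT, light-protected.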
Hits are given with their value; i = inactive; ? = inconclusive; nt = not tested or not shown; [ ] = dose if it differs, or a comment. The list is not random: actives were taken first. Their share in the collection is about 11%. Calls come from the whole dose curve; as a rule, active = well fitted inhibition curve with a large enough effect; inconclusive = small, poorly fitted or top-dose-only effect; inactive = no such curve, though single readings can be large or run the other way.

SMILES	HP1b chromo inh	L3MBTL1 block	JMJD2A Tudor	G9a inh	BAZ2B inh
CN1CCN(c2nc3ccccc3nc2C(C#N)C(=O)OC2CCCCC2)CC1 (centres undefined)	i	i	i	?	56µM
CCCCOc1ncnc2c1[nH]c1ccc(C)cc12	i	i	i	i	i
Cc1ccc(-n2ncc3c(NCCCN(C)C)ncnc32)cc1Cl	i	nt	i	i	i
CC(C)Oc1cccc(-c2cc(C(=O)NN3CCOCC3)c3ccccc3n2)c1	i	nt	i	i	i
Cc1nn(Cc2n[nH]c(=S)n2Cc2ccccc2)c(C)c1Cl	i	i	?	2.5µM	i
Cc1[nH]n(-c2ccccc2)c(=O)c1C(c1ccccc1[N+](=O)[O-])C(C#N)C#N (centres undefined)	i	nt	?	28.2µM	?
Cc1cc2ccc(C)c(C)c2nc1SCC(=O)c1cccs1	i	i	i	i	i
CC(C)C[C@@H](CNCC(=O)[C@H](Cc1c[nH]c2ccccc12)NC(=O)c1[nH]cnc1C(=O)N[C@@H](C)CN)NC(=O)c1nc[nH]c1C(=O)N[C@@H](Cc1ccccc1)C(=O)O	i	nt	?	nt	nt
O=C(Cc1ccccc1)Nc1nc2ccccc2[nH]1	i	i	i	i	i
C#C[C@]1(O)CC[C@H]2C3CCC4=Cc5oncc5CC4(C)C3CCC21C (some centres undefined)	nt	nt	nt	i[12.7 µM]	nt
CCN(CC)S(=O)(=O)c1cc(C(=O)Nc2ccccc2[N+](=O)[O-])ccc1Cl	?	i	?	28.2µM	?
Clc1ccc(-c2csc(N/N=C/c3ccco3)n2)cc1	i	?	?	nt	35.5µM
Cc1ncn(-c2ccccc2)c1-c1ccccc1	i	i	?	i[2.33 µM]	50µM
COCCn1c(-c2ccc(OC)cc2)cnc1SCC(=O)Nc1cccc2ccccc12	i	?	25µM	35µM	18µM
Cc1ccnc(SCC(=O)O)n1	i	i	i	i	i
CC(C)C[C@H](NC(=O)c1[nH]cnc1C(=O)N[C@@H](Cc1ccccc1)C(=O)OCc1ccccc1)C(=O)OCc1ccccc1	i	i	?	nt	i
COc1ccc(N2CCCC2)c(NC(=O)COc2ccccc2Cl)c1	i	nt	i	35µM	?
COC(=O)c1cc2oc3ccccc3c2n1Cc1c(C)cc(C)cc1C	i	nt	i	i	i
Cc1ccccc1NC(=S)C1=C(O)c2sccc2N(C)S1(=O)=O	i	nt	?	22µM	?
c1ccc(-c2nc3nc4ccccc4nc3n2Cc2ccco2)cc1	i	i	i	16µM	i
Cc1cc(C=O)c(C)n1-c1cccc(C(=O)O)c1	i	25µM	i	40µM	79µM
Cc1nnc(N2C(=O)C(O)=C(C(=O)c3ccco3)C2c2ccc(F)cc2)s1 (centres undefined)	i	i	56µM	?	i
CN1CCN(C(=O)/C(=C/c2ccccc2)c2ccccc2)CC1	i	nt	i	i	i
O=C1C(Nc2cccc(O)c2)=C(N2CCCCC2)C(=O)c2ccccc21	22µM	?	14µM	nt	22µM
COc1ccc(/C=C/C(=O)NCCc2ccc(S(N)(=O)=O)cc2)cc1	i	i	i	i	i
SMILES	HP1b chromo inh	L3MBTL1 block	JMJD2A Tudor	G9a inh	BAZ2B inh
S=c1[nH]nc(-c2cccc(Cl)c2)n1/N=C/c1ccco1	i	nt	32µM	3.5µM	i
CSc1ccc(S(=O)(=O)N2CCC(C(=O)NC3CC3)CC2)cc1	i	nt	i	35.5µM	i
CCOC(=O)c1c(C)[nH]c(C)c1C(=O)COC(=O)c1cc2ccccc2cc1O	i	i	?	50µM	?
Cc1ccc(C)c(Cn2c(=O)n(Cc3ccco3)c(=O)c3oc4ccccc4c32)c1	i	nt	i	i	i
Brc1ccc(C2Nc3cccc4cccc(c34)N2)s1	?	i	i	25.1µM	?
O=[N+]([O-])c1ccc(COc2cccc(CNc3ccc(Br)cc3)c2)cc1	i	i	i	45µM	i
Cc1cccc(N2CCN(Cc3nnc(-c4ccccc4C)o3)CC2C)c1 (centres undefined)	i	nt	79µM	?	?
Cc1cc(C)cc(NC(=O)[C@H](NC(=O)[C@@H]2Cc3ccccc3CN2)c2ccccc2)c1	i	nt	i	79.4µM	i
Cc1cc(C)c(Cn2c3ccccc3c3cnn(CC(=O)N4CCCCCC4)c(=O)c32)c(C)c1	i	nt	i	i	i
COc1ccccc1/C=C/C=N/N1CCN(Cc2ccc(Cl)cc2)CC1	40µM	i	45µM	?	32µM
COc1ccc(N2CCN(c3ncnc4scc(-c5ccc(F)cc5)c34)CC2)cc1	?	nt	22µM	10µM	7.9µM
Cc1c(C(=O)N/N=C/c2ccccn2)nnn1-c1nonc1N	i	nt	89µM	?	45µM
CCOc1ccc(NC(=O)CCc2nc3cccnc3n2-c2ccccc2)cc1	i	nt	i	i	i
O=c1cc(CN2CCN(Cc3ccc(F)cc3)C(CCO)C2)[nH]c2ccccc12 (centres undefined)	i	i	i	25.1µM	i
O=C(CN1CCN(c2ccc(O)cc2)CC1)Nc1cc(S(=O)(=O)N2CCCCC2)ccc1Cl	50µM	i	?	7.9µM	nt
COC(=O)c1ccc(CCc2cc(O)ccc2O)cc1	?	nt	6.3µM	nt	nt
C[C@H](NC(=O)[C@@H]1Cc2ccccc2CN1)C(=O)Nc1ccc2c(c1)OCCO2	i	nt	i	i[0.0925 µM]	i
Cc1ccc(C)c(Nc2cc(C(=O)NC3CCCCC3)c3ccccc3n2)c1	i	nt	i	i	nt
Cc1noc(C)c1-c1cncnc1-n1ccnc1	nt	nt	nt	i[0.501 µM]	nt
Cc1ccc(C)c(C(C)NC(=O)CC#N)c1 (centres undefined)	i	i	i	nt	i
Cc1cc(C)c(Cn2c(=O)n(CCCCCC(=O)NCc3ccc4c(c3)OCO4)c(=O)c3sccc32)c(C)c1	i	nt	i	i	i
